# Measurements from PubChem BioAssay (Tox21).
# Records with an inconclusive call do not appear. Active and inactive are the calls of the source. Calls come from the whole dose curve; as a rule, active = well fitted inhibition curve with a large enough effect in the repeat runs; inconclusive = weak or mixed curves, or effect the other way; inactive = no such curve, though single readings can be large or run the other way. Non-standard residues stand in square brackets, D forms with d. Residues, ends and D or L forms follow the SMILES beside them. *: point of attachment. Sta = CC(C)C[C@H](N)[C@@H](O)CC(=O)O; Isovaleryl = CC(C)CC(=O)*
# Biological target: Nuclear receptor subfamily 1 group I member 3 (Homo sapiens) (UniProt Q14994)
# Assay: qHTS assay to identify small molecule antagonists of the constitutive androstane receptor (CAR) signaling pathway (AID 1224838);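 note: HepG2 cells stably expressing hCAR with CYP2B6 luciferase reporter stimulated by CITCO; nearly all actives have a fitted effect of over 40% in size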
# Conditions: HepG2-CYP2B6-hCAR luciferase, CITCO-stimulated, 24 h; series mostly up to 92.4 µM
# Text: U.S. Tox21 Program National Center for Advancing Translational Sciences [NCATS] NIH Chemical Genomics Center [NCGC] U.S. Environmental Protection Agency [EPA] National Institutes of Environmental Health Sciences [NIEHS] National Toxicology Program [NTP] U.S. Food and Drug Administration [FDA] Tox21 Assay Overview: The constitutive androstane receptor (CAR) is a nuclear receptor which regulates multiple drug metabolizing enzymes (DMEs) and transporters. Activating CAR will generally increase the transcription and subsequent translation of CYP2B6 and CYP3A4. These two DMEs represent about 50% of the drug metabolizing potential in the body. When CAR is deactivated, the metabolizing potential in the body will decrease, subsequently increasing the toxicity in the body or lowering the therapeutic potential of a pro-drug. Recently, there have also been studies performed indicating CARs role in energy metabolism and cancer therapy. Therefore, inhibiting CARs activity could have a potential effect on diabetes and cancer. Identifying environmental toxins and compounds which modulate CAR, through the use of the Tox21 10K compound collection, will be an important step in determining the toxicity and potential therapeutic effects these factors will have on the human body.
# Tox21 Assay Protocol Summary: A double-stable (hCAR and CYP2B6-2.2kb) transfected cell line, derived from human hepatoma (HepG2) cells, was utilized for the duration of the quantitative high-throughput screens. The HepG2-CYP2B6-hCAR cells suspended in DMEM culture medium supplemented with 10% FBS, 5 ug/mL blasticidin, 0.5 mg/mL geneticin, 100 U/mL penicillin and 100 ug/mL streptomycin were dispensed at 2500 cells/4 uL/well in 1536-well white solid bottom plates using a Multidrop Combi. After the assay plates were incubated at 37 C/5% CO2 for 4 hrs, 23 nL of compounds at 15 concentrations (from 5-48 columns) or positive control (from 1 to 4 columns) were transferred to the assay plates using a Pintool station. One uL of CITCO, was added using a Flying Reagent Dispenser to generate a final concentration of 50 nM CITCO inside each well. After a 24 hr incubation period at 37 C/5% CO2, four uL of ONE-Glo reagent was added into the assay plates using a Flying Reagent Dispenser. After a 30 min incubation period at room temperature, the luminescence intensity in the assay plates was measured using a ViewLux plate reader.
# % is set by controls: 0 for no effect and ±100 for the full control effect.
# Chain of Nuclear receptor subfamily 1 group I member 3 (Homo sapiens) (Q14994 whole entry, looked up): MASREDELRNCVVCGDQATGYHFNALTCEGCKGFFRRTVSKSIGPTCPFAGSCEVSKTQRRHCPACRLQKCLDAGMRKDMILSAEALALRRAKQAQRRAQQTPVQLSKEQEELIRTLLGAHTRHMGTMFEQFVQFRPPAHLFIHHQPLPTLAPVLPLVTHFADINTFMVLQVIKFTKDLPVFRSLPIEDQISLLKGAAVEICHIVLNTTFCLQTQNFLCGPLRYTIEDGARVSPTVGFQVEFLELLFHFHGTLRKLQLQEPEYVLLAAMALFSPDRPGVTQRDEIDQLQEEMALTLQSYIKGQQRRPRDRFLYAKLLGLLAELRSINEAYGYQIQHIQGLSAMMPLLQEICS
SMILES,outcome,"activity, negative = inhibition"
CCCCCC(=O)CC,inactive,
COC(=O)c1cc(Cl)c(NC(C)=O)cc1OC,inactive,
C=C(C)C(=O)OCCOC1CC2CC1C1C=CCC21 (stereo not given),inactive,
CC(C)(O)c1ccc(C(C)(C)O)cc1,inactive,
O=C(O)COc1ccc2ccccc2c1,inactive,
c1cc2ccc3ccc4ccc5cccc6c(c1)c2c3c4c56,,27.3% [at 3.26 µM] (inactive)
CC(C)(C)C(=O)NCCCC(=O)O,inactive,
CC/C=C/CCCCCCCCCCOC(C)=O,inactive,
N=C(N)N,inactive,
CCO/C=C1\N=C(c2ccccc2)OC1=O,inactive,
CCNC(=O)C(C)OC(=O)Nc1ccccc1 (stereo not given),inactive,
N#CC1(N)CCCCC1,inactive,
CCCCCCCCCCCCCCCC(=O)OC,,-5.63% [at 19 µM] (inactive)
c1coc(Cn2cccc2)c1,inactive,
COc1cc(OC)cc(OC)c1,inactive,
CC(C)C(C)C,inactive,
CC(CN1CC(=O)NC(=O)C1)N1CC(=O)NC(=O)C1 (stereo not given),inactive,
CN(C)c1cc(NC(=O)CNC(C)(C)C)c(O)c2c1C[C@H]1C[C@H]3[C@H](N(C)C)C(=O)C(C(N)=O)=C(O)[C@@]3(O)C(=O)C1=C2O,inactive,
C[C@@H]1CC[C@@]2(OC1)O[C@H]1C[C@H]3[C@@H]4CC[C@H]5C[C@@H](O)CC[C@]5(C)[C@H]4CC(=O)[C@]3(C)[C@H]1[C@@H]2C,,-17.4% [at 8.39 µM] (inactive)
CC(C)CC(=O)N[C@H](C(=O)N[C@H](C(=O)N[C@@H](CC(C)C)[C@@H](O)CC(=O)N[C@@H](C)C(=O)N[C@@H](CC(C)C)[C@@H](O)CC(=O)O)C(C)C)C(C)C (Isovaleryl-VV[Sta]A[Sta]-OH),inactive,

SMILES,outcome,"activity, negative = inhibition"
CCCCNCC,inactive,
CCCCN=C(N)N=C(N)N,inactive,
CN(C)CCc1c[nH]c2ccc(CS(=O)(=O)N3CCCC3)cc12,inactive,
NNC(=O)OCc1ccccc1,inactive,
CC(C)(C)c1ccc(C(=O)CCCCl)cc1,inactive,
Cc1ccc(O)c(C(=O)c2ccccc2)c1,inactive,
COC(=O)N/N=C/c1c[n+]([O-])c2ccccc2[n+]1[O-],inactive,
Cc1ccc2cccnc2c1,inactive,
CC(C)(C)C(=O)CCc1ccc(Cl)cc1,inactive,
Cc1cc(=O)oc2cc(O[C@@H]3SC[C@@H](O)[C@H](O)[C@H]3O)ccc12,inactive,
O=c1c(O)c(O)c1=O,inactive,
CC(C)(C)NCC(O)COc1cccc2c1CCC(=O)N2 (stereo not given),inactive,
C[C@@H]1NC(=O)[C@@H](N)CNC(=O)[C@H](C2CCNC(N)=N2)NC(=O)/C(=C/NC(N)=O)NC(=O)[C@H](CNC(=O)C[C@@H](N)CCCN)NC1=O (stereo not given in full),,-10.7% [at 0.349 µM] (inactive)
CN(C)CCCN(C)C,,-1.01% [at 8.39 µM] (inactive)
CCCCCCCCOCCC#N,inactive,
CC(C)OCCO,inactive,
CC[N+](C)(CC)CC,inactive,
CCOC(=O)CC,inactive,
CC(C)CC(O)Cc1ccccc1 (stereo not given),inactive,
CCCCCCCCS(=O)(=O)O,inactive,
